# ± gives the standard deviation. The full ranking holds about 5,500 sequences; the median of “pre-steady-state target cleavage rate” is about 0.1, and the highest 2% start at about 0.64. This excerpt belongs to a sample that is enriched for the highest values.
# Test system: MIWI (PIWIL1) piRISC loaded with piRNA #2 (30 nt)
# Experiment: pre-steady-state target cleavage rate (min^-1); MIWI and MILI are mouse PIWI proteins and EfPiwi is from a freshwater sponge; tags in brackets are library labels; higher = faster piRNA-guided slicing of the target
# Settings: guide: piRNA #2 5'p-UUAGGUAACCCAGUAGAUCCAGAGGAAUUC; auxiliary factor: 500 nM mouse GTSF1
# Outline: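 The pre-steady-state cleavage rate came from a burst-and-steady-state fit to pooled data from three Cleave-'n-Seq trials, in which uncleaved targets were sequenced and normalised to depth and to weakly complementary targets. Each reaction held 0.1 nM transcribed, DNA-blocked target RNA library and 1 nM active affinity-purified piRISC carrying one synthetic guide, with or without 500 nM GTSF1 partner protein, in HEPES–potassium acetate buffer at 33 °C for 0–8 or 0–960 min. k3 was capped at 0.0001 min^-1.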
row,Sequence,pre-steady-state target cleavage rate
1,CUUAAGCUCUGGAUCUACUGGGUUACCUAG [g2:g24:cont:t1G],0.0755 ± 0.013
2,CUUAUCCUCUGGAUCUACUGGGAUUCCUAA,0.103 ± 0.04
3,CUUAAGGACAGGUUCUACUGGGUUACCUAA,0.0257 ± 0.017
4,CUUAUCCUCUGGAUAUACUGGGUUACCUAA,0.688 ± 0.052
5,GAAUUCCUCUGGCAUCUACUGGGUUACCUAA,0.667 ± 0.17
6,GAAUUCCUCUCGAUCAACUGGGUUACCUAA,0.63 ± 0.051
7,CAAAUCCUCUGGAUCUACUGGGUUACCUAA,0.47 ± 0.069
8,CAAUUCCUGACGAUCUACUGGGUUACCUAA,0.212 ± 0.034
9,CUUAACCUCUGGAUCUACUGGUUACCUAA,0.0564 ± 0.012
10,CUUAUCCUCUGGAUCUACUGGGUUACGUAA,0.684 ± 0.049
11,GAAUUCCUCUGAUCUACUGGGUUACCUAA,0.454 ± 0.062
12,GAAUUCCUCUCGAUGUACUGGGUUACCUAA,0.645 ± 0.052
13,GAAAUCCUCUCGAUCUACUGGGUUACCUAA,0.586 ± 0.054
14,CAAUUCCUCUGGAUCUAGACCCAAUGGAUA [g14:g29:cont:t1A],< 0.0001
15,CUUUUCCUCUGGAUCUACUGGGUAACCAAA,0.13 ± 0.034
16,CUUAAGGACUCGAUCUACUGGGUUAGCUAA,0.00705 ± 0.0047
17,CUUAAGGAGACCUAGUUCUGGGAUACCUAA,< 0.0001
18,CUUAAGCUCUCGAUCUACAGGGUUACCUAA,0.185 ± 0.012
19,CUUAAGGAGAGCGAUCUACUGGGUUACCUAA,0.00514 ± 0.003
20,GAAUUCCUCUGGAUCUACUGGGUUACCAUAA,0.383 ± 0.049
21,CAAAUCCUCUGGAUCUACUGGGUUACGUAA,0.555 ± 0.064
22,CUUAUCCUCUGGAUCUACUGCGUUACCUAA,0.498 ± 0.055
23,CUUUUCCUCUGGAUCUACUGGGAUUCCUAA,0.087 ± 0.033
24,GAAUUCCUCUGGAUUACUGGGUUACCUAA,0.413 ± 0.04

row,Sequence,pre-steady-state target cleavage rate
1,CAAUUCCUCUGGUCUACUGGGUUACCUAA,0.369 ± 0.088
2,CAAUUCCUCUGGAUCUACUGAGUUACCUAA,0.869 ± 0.075
3,CUAUUCCUCUGGAUCUACUGGGUUUCCUAA,0.344 ± 0.053
4,CUAUUCCUCUGGAUCUACUGGAGUUACCUAA,0.00422 ± 0.0041
5,CAUUUCCUCUGGUUCUACUGGGUUACCUAA,0.772 ± 0.046
6,CUUAAGGACUGGAUCUUCUGGGUUACCUAA,0.0593 ± 0.037
7,CUUAAGGACAGGAUCUACUGCGUUACCUAA,0.0331 ± 0.017
8,CUUUUCCUCUGGAUCUACUGGGUUACGUAA,0.664 ± 0.034
9,GAAUUCCUCUGGAUCUACUGGGUUACCAUA,0.364 ± 0.05
10,GAAUUCCUCCUGGAUCUACUGGGUUACCUAA,0.445 ± 0.047
11,CUUAAGCUGUGGAUCUACUGGGUUUCCUAA,0.0403 ± 0.019
12,GAAUUCCUCUGGAUGUACAGGGUUACCUAA,0.413 ± 0.029
13,GAAUUCCUCUGGAUCUACUGGUGUUACCUAA,0.0068 ± 0.0031
14,GAAUUCCUCUGGAUCUACUGUGUUACCUAA,0.673 ± 0.06
15,CUAUUCCUCUGGAUCUACUGGGUUACCAAA,0.477 ± 0.061
16,GAAUUCCUCUCGGAUCUACUGGGUUACCUAA,0.442 ± 0.048
17,CUUAAGGACUGGAUCAACUGGCUUACCUAA,0.0268 ± 0.022
18,CAAUUCCUCUGAUCUACUGGGUUACCUAA,0.528 ± 0.061
19,CUAUUCCAUCUGGAUCUACUGGGUUACCUAA,0.537 ± 0.053
20,CUAUUCCACUGGAUCUACUGGGUUACGUAA,0.481 ± 0.066
21,GAAUUCCUCUGAGAUCUACUGGGUUACCUAA,0.381 ± 0.046
22,CAAUUCCUCUGGUUCUACUGGGUAACCUAA,0.162 ± 0.032
23,CAAUUCCUCUGAGAUCUACUGGGUUACCUAA,0.545 ± 0.057
24,GAAUUCCUCUGGAUCUACUGGGUUACAUAA,0.64 ± 0.057

row,Sequence,pre-steady-state target cleavage rate
1,CUUAAGGUCUGGAUCUACUCGGUUACCUAA,0.0416 ± 0.02
2,CUAUUCCUCUGGAUACUACUGGGUUACCUAA,0.422 ± 0.056
3,GAAUUCCUCUCGAUCUUCUGGGUUACCUAA,0.62 ± 0.064
4,CUUAUCCUCUGGAUCUUCUGGGUUACCUUA,0.289 ± 0.053
5,CUUUUCCUCUGGAUCUACUGGUUACCUAA,0.0817 ± 0.016
6,CUAUUCCUCAGGAUCUACUGCGUUACCUAA,0.561 ± 0.069
7,CUUAUCCUCUGGAUCUACUCCGUUACCUAA,0.021 ± 0.009
8,CUUAAGGUGAGGAUCUACUGGGUUACCUAA,0.0307 ± 0.01
9,CUAUUCCUCUGGAUGUACUGGGUUACCUAA,0.533 ± 0.041
10,CUUAACCUCUGGAUCUACUGAGUUACCUAA,0.646 ± 0.047
11,CUAUUCCUCUGGAUUUACUGGGUUACCUAA,0.529 ± 0.048
12,CUAUUCCUCUGGAUCUACUGGGUUAGCCUAA,0.51 ± 0.063
13,GAAUUCCUCUGGAUCUACUCGCUUACCUAA,0.00392 ± 0.0028
14,CUUUUCCUCAGGAUCUACUGGGUUACCUAA,0.578 ± 0.054
15,CAAUUCCUCUGGAUCUACUGGGUUAGCCUAA,0.651 ± 0.079
16,CUUAAGGACAGCAUCUACUGGGUUACCUAA,0.00648 ± 0.0035
17,CAAUUGCUCUGGAUCUACUGGGUUACCUUA,0.212 ± 0.048
18,GAAUUCCUCUGGUUCUACUGGGUUACGUAA,0.618 ± 0.035
19,CUUAACCUCUCGAUCUACUGGCUUACCUAA,0.173 ± 0.016
20,CUUAUCCUCUCGAUCUACUGCGUUACCUAA,0.636 ± 0.048
21,CUUUUCCUCUGGAUCUACGGGUUACCUAA,0.0476 ± 0.0059
22,CAAUACGUCUGGAUCUACUGGGUUACCUAA,0.494 ± 0.053

# Source: the supplement of paper PMC10338343
